This is an account of results in PubChem BioAssay (Tox21).

Inconclusive results are not listed. Values without a mark were called inactive. The source made the active and inactive calls. Calls follow the shape of the dose curve; as a rule, active = well fitted curve in the direction sought with a large enough effect in the repeat runs; inconclusive = weak or mixed curves; inactive = no such curve, though single readings can be large; an effect the other way counts as inactive or inconclusive.

Experiment [1] in a line: A CellTox Green Cytotoxicity Assay to monitor cytotoxicity in HEK293 cells - 40 hour (AID 1224871). Also: nearly all actives have a fitted effect of over 45% in size. Also: potency is read from the fitted curve at half-maximal effect. Put shortly:
(§1)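 Real-time, in one plate: 600 HEK293 cells/well with dead-cell DNA dye, pinned compound after 5 h, 37 C incubation over 40 h; viable cells give no appreciable fluorescence.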

Experiment [2] is described as follows: qHTS RealTime-Glo MT Cell Viability Assay in HEK293 cells - 16 hour (AID 1224872). Also: nearly all actives have a fitted effect of over 50% in size. Also: potency is read from the fitted curve at half-maximal effect. As to activity change, negative = cytotoxicity: top concentration of the series differs between compounds. Put shortly: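 Viability tracked continuously by luminescence as live cells reduce a prosubstrate for NanoLuc; HEK293 cells preincubated 5 h, compound-treated at 37 C, and read at 0, 8, 16, 24, 32 and 40 h.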
A general note: In qHTS, concentration-response curves come from the screen itself.

Experiment [3] can be described thus: qHTS RealTime-Glo MT Cell Viability Assay in HepG2 cells - 8 hour (AID 1224873). Also: nearly all actives have a fitted effect of over 55% in size. Also: potency is read from the fitted curve at half-maximal effect. The procedure, abridged:
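HepG2 cells (600/well) mixed with RealTime-Glo MT reagent, settled 5 h at 37 C/5% CO2 before compound addition. Nonlytic NanoLuc luminescence from viable-cell prosubstrate reduction read repeatedly during 40 h treatment at 37 C.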

Experiment [4] can be described thus: qHTS RealTime-Glo MT Cell Viability Assay in HEK293 cells - 40 hour (AID 1224874). Also: nearly all actives have a fitted effect of over 50% in size. Also: potency is read from the fitted curve at half-maximal effect. As to conditions: RealTime-Glo luminescence; max response: stronger effect = lower value. Put shortly:
(§2)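 Kinetic, non-lysing viability readout. Seed HEK293 (600/well) with reagent, incubate 5 h at 37 C/5% CO2, pin 23 nL compound in DMSO, incubate at 37 C, read luminescence at 0, 8, 16, 24, 32, 40 h.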

The nature of experiment [5]: A CellTox Green Cytotoxicity Assay to monitor cytotoxicity in HEK293 cells - 24 hour (AID 1224875). Also: nearly all actives have a fitted effect of over 45% in size. Also: potency is read from the fitted curve at half-maximal effect. As to activity change: series mostly up to about 77 µM. Put shortly: as §1
Experiment [6] is described as follows: A CellTox Green Cytotoxicity Assay to monitor cytotoxicity in HepG2 cells - 16 hour (AID 1224876). Also: nearly all actives have a fitted effect of over 45% in size. Put shortly:
(§3)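 Cytotoxicity was tracked as dead-cell DNA fluorescence in HepG2 cells treated with test compounds at 37 C; each time-point value comes from one kinetic series spanning 0, 8, 16, 24, 32 and 40 h.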

Experiment [7] can be described thus: qHTS RealTime-Glo MT Cell Viability Assay in HepG2 cells - 32 hour (AID 1224877). Also: nearly all actives have a fitted effect of over 55% in size. Also: potency is read from the fitted curve at half-maximal effect. Put shortly: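 Viability was tracked continuously by NanoLuc luminescence from prosubstrate reduced by living HepG2 cells, at successive time points over 40 h of compound exposure. Cells with reagent were preincubated 5 h at 37 °C before compound addition.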
Experiment [8] can be described thus: A CellTox Green Cytotoxicity Assay to monitor cytotoxicity in HepG2 cells - 40 hour (AID 1224879). Also: nearly all actives have a fitted effect of over 40% in size. Also: potency is read from the fitted curve at half-maximal effect. Put shortly: as §3
The nature of experiment [9]: qHTS RealTime-Glo MT Cell Viability Assay in HEK293 cells - 0 hour (AID 1224880). Also: nearly all actives have a fitted effect of over 45% in size. Also: potency is read from the fitted curve at half-maximal effect. As to activity change, negative = cytotoxicity: top concentration of the series differs between compounds. The procedure, abridged: as §2
The nature of experiment [10]: A CellTox Green Cytotoxicity Assay to monitor cytotoxicity in HepG2 cells - 24 hour (AID 1224878). Also: nearly all actives have a fitted effect of over 45% in size. Also: potency is read from the fitted curve at half-maximal effect. The procedure, abridged:
as §3
% is scaled to controls: 0 for no effect and ±100 for the full control effect.

Turning to `CCCCC(CC)COC(=O)CCCCCCCCC(=O)OCC(CC)CCCC` (centres undefined), the Potency result in experiment [1], in experiment [2], in experiment [3], in experiment [5], in experiment [6] and in [7] was “inactive” each time. The Potency entry in experiment [8] and in experiment [9] was “inactive” in each case. Moreover, in experiment [4], the max response was 1.51%.
On to `O=C(O)c1ccco1`, for which the Potency result in [1], in experiment [2], in experiment [3], in [5], in experiment [6] and in experiment [7] was “inactive” in each case. In addition, the Potency entry in [10] and in experiment [9] was “inactive” each time. For the same compound, in experiment [4], the max response was 9.61%.
In the case of `C=C(C)C(=O)OCCO`, the Potency result in experiment [1], in experiment [2], in [3], in [5], in experiment [6] and in [7] was “inactive” throughout. Further, the Potency result in experiment [10] and in [9] was “inactive” throughout. Moreover, the max response in experiment [4] is 3.51%.
`c1ccc(-c2ccccn2)nc1`: the Potency result in [1], in [2], in experiment [3], in experiment [5], in experiment [6] and in experiment [7] was “inactive” each time. Further, the Potency result in experiment [8] and in experiment [9] was “inactive” each time. Further, in experiment [4], the max response was -0.479%.
Take `Nc1cccc([N+](=O)[O-])c1`: the Potency entry in [1], in experiment [2], in [3], in experiment [5], in experiment [6] and in [10] was “inactive” in each case. Further, the Potency result in [8] and in experiment [9] was “inactive” each time. The max response in experiment [4] is 1.66%.
Regarding `CC(C)(CO)[N+](=O)[O-]`, the Potency entry in [1], in experiment [2], in [3], in experiment [5], in [6] and in experiment [7] was “inactive” in each case. Also, the Potency result in experiment [8] and in experiment [9] was “inactive” each time. Besides, the max response in experiment [4] was 3.49%.
As for `OC(C#CCN1CCCC1)(c1ccccc1)c1ccccc1`, the Potency entry in [1], in experiment [2], in experiment [3], in experiment [5], in [6] and in [7] was “inactive” each time. For the same compound, the Potency entry in [9] was “inactive”. In addition, the max response in experiment [4] is -8.96%.
For the compound `CC(C)Nc1ccc(NC(C)C)c2c1C(=O)c1ccccc1C2=O`, the Potency in [1] is 25.5 µM (active); in experiment [5] it was 25.5 µM (active); in experiment [8], 8.07 µM (active). In addition, the Potency entry in [2], in [3], in experiment [6], in experiment [7] and in experiment [9] was “inactive” in each case. The max response in experiment [4] is -6.09%.
As to `CCCNCC(O)COc1ccccc1C(=O)CCc1ccccc1` (centres undefined), the Potency result in [1], in experiment [3], in [5] and in experiment [7] was “inactive” throughout. Further, the Potency in experiment [2] was 2.13 µM (active); in experiment [4], 2.39 µM (active).
`Cc1cc(N)c2cc(NC(=O)Nc3ccc4nc(C)cc(N)c4c3)ccc2n1`: the Potency result in experiment [1], in [2], in [3], in [5], in [10] and in experiment [8] was “inactive” each time. Also, in experiment [9], the Potency result was “inactive”. Further, the max response in experiment [4] is -16.5%.
Regarding `COC(=O)C1=C(C)NC(COC(N)=O)=C(C(=O)OC(C)C)C1c1cccc(Cl)c1Cl` (centres undefined), the Potency result in experiment [1] and in experiment [5] was “inactive” throughout. Also, the Potency in experiment [2] is 26.8 µM (active); in experiment [3] it was 23.9 µM (active); in experiment [4] it was 26.8 µM (active); in experiment [7] it was 19 µM (active); in experiment [9], 2.68 µM (active).
Regarding `O=C(O)C1(C(=O)Nc2ccc(Cl)cc2Cl)CC1`, the Potency entry in experiment [1], in [2], in experiment [3], in [5], in experiment [7] and in experiment [10] was “inactive” throughout. Moreover, the Potency result in [9] was “inactive”. In experiment [4], the max response was -17.6%.
In the case of `CC1CCC(=O)C1=O` (centres undefined), the Potency entry in experiment [1], in experiment [2], in experiment [3], in experiment [5], in experiment [7] and in experiment [8] was “inactive” each time. For the same compound, the Potency result in experiment [9] is “inactive”. For the same compound, in [4], the max response was 3.01%.
For `Cc1[nH]c(C)c(Cl)c(=O)c1Cl`, the cytotoxicity increase was -3.34% [at 15.8 µM] in [1] and -5.76% [at 15.8 µM] in [8]. Besides, the activity change, negative = cytotoxicity in [2] was -23.6% [at 15.8 µM]; in experiment [9], 7.46% [at 15.8 µM]. Besides, in [3], the viability change, negative = cytotoxic was 0.139% [at 15.8 µM]. Also, in [4], the max response is -19.8%. Besides, the activity change in experiment [5] was -5.28% [at 15.8 µM, stronger effect = higher value]. The activity change, negative = cytotoxic in experiment [7] is 3.22% [at 15.8 µM].
`Nc1ccc(S(=O)(=O)Nc2ccccc2)cc1`: the Potency result in experiment [1], in experiment [2], in [3], in experiment [5], in experiment [6] and in [8] was “inactive” each time. In addition, the Potency entry in experiment [9] was “inactive”. In experiment [4], the max response is 0.381%.
As to `CCN(CC)CCNC(=O)c1cc(Br)c(N)cc1OC`, the Potency result in [1], in experiment [2], in experiment [3], in experiment [5], in [7] and in experiment [10] was “inactive” throughout. The Potency result in [8] and in experiment [9] was “inactive” each time. Besides, the max response in experiment [4] was 10.1%.
For `CC(=O)[O][Al]`, the Potency entry in experiment [1], in experiment [2], in experiment [3], in experiment [5], in experiment [7] and in experiment [10] was “inactive” throughout. Also, the Potency entry in experiment [8] and in experiment [9] was “inactive” throughout. For the same compound, in experiment [4], the max response was 3.87%.
With `O=C(NCC1CN(c2ccc(N3CCOCC3=O)cc2)C(=O)O1)c1ccc(Cl)s1` (centres undefined), the Potency result in experiment [1], in experiment [2], in experiment [3], in experiment [5] and in experiment [9] was “inactive” throughout. For the same compound, the max response in experiment [4] is -20.3%.
As for `CN(C)CCCN1c2ccccc2Sc2ccccc21`, the Potency entry in [1], in experiment [2], in experiment [3], in experiment [5] and in [7] was “inactive” each time. In addition, in [4], the max response was -25.3%. For the same compound, the Potency in [10] was 26.8 µM (active).
With `C#Cc1cccc(Nc2ncnc3cc(OCCOC)c(OCCOC)cc23)c1`, the Potency entry in [1], in experiment [2], in experiment [3], in [5], in [7] and in experiment [10] was “inactive” throughout. The Potency result in [8] and in [9] was “inactive” in each case. Further, in experiment [4], the max response is -23.8%.
